Reference: the supplement of paper PMC12067926
Values without a mark were called inactive.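 Rule for the calls: active = growth AUC significantly below the DMSO wells by Dunnett test; inactive = the rest.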

Each target was assayed with CN(C)C(=O)Nc1ccc(Cl)c(Cl)c1 (assay: relative growth (AUC of 72 h growth curve relative to DMSO control, dAUC) (ratio); higher = more growth (less inhibition), active = hit call of the paper). Details: 20 µM.
Procedure: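 Environmental bacterial isolates (Iceland stream sediment and Silwood Park soil) and whole stream-sediment communities were grown in LB from a 1:100 dilution with each pesticide at 20 µM (1% DMSO). A600 was read hourly for 72 h and the area under a spline-fitted growth curve (AUC) was computed. dAUC is the mean AUC of 3 biological replicates divided by the mean AUC of the DMSO controls. Significance was tested by Dunnett's test against the DMSO control.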

| Target | relative growth |
| --- | --- |
| Pseudomonas 2 (Pseudomonas vancouverensis) | 0.988 |
| Hymenobacter 1 (Hymenobacter glaciei) | 1.02 |
| Community 7 | 1.23 |
| Flavobacterium 2 (Flavobacterium succinicans) | 0.961 |
| Sphingomonas 2 (Sphingomonas sp.) | 1.04 |
| Pseudomonas 3 (Pseudomonas mandelii) | 1.02 |
| Pseudomonas 4 (Pseudomonas peli) | 0.939 |
| Community 10 | 1.05 |
| Pseudomonas 6 (Pseudomonas sp.) | 1.07 |
| Rhizobium 1 (Rhizobium herbae) | 1.19 |
| Argrobacterium 1 (Agrobacterium sp.) | 0.867 |
| Carnobacterium 1 (Carnobacterium gallinarum) | 0.949 |
| Pseudomonas 1 (Pseudomonas baetica) | 1.03 |
| Serratia 1 (Serratia sp. 2015-2462-01) | 0.942 |
| Arthrobacter 3 (Arthrobacter sp.) | 0.947 |
| Pseudomonas 5 (Pseudomonas baetica) | 1.02 |

| Target | relative growth |
| --- | --- |
| Community 9 | 1.04 |
| Microbacterium 1 (Microbacterium arborescens) | 1.03 |
| Aeromonas 3 (Aeromonas popoffii) | 0.977 |
| Bacillus 1 (Bacillus foraminis) | 0.958 |
| Neobacillus 1 (Neobacillus soli) | 0.899 |
| Flavobacterium 1 (Flavobacterium glaciei) | 0.999 |
| Paenibacillus 1 (Paenibacillus castaneae) | 0.883 |
| Community 4 | 1.09 |
| Prolinoborus 1 (Prolinoborus fasciculus) | 0.957 |
| Arthrobacter 1 (Arthrobacter humicola) | 0.944 |
| Oryzobacter 1 (Oryzobacter terrae) | 1.13 |
| Community 6 | 1.03 |
| Community 8 | 1.11 |
| Arthrobacter 2 (Arthrobacter humicola) | 0.977 |
| Aeromonas 1 (Aeromonas sp. AE235) | 0.942 |
| Aeromonas 2 (Aeromonas sobria) | 0.943 |
